Source: PubChem
ELG1 genotoxic – qHTS screen for small molecules that induce genotoxicity in human embryonic kidney (HEK293T) cells expressing luciferase-tagged ELG1; 330,000 tested, 1.3% active; Potency, µM (highest dose often 46 µM), actives largely listed as activators; HEK293T ELG1-luciferase reporter, luminescence, 16 h; also: nearly all actives have a fitted effect of over 60% in size
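HEK293T cells expressing luciferase-tagged ELG1 were treated with compound or DMSO for 16 hr at 37°C. Luciferase activity was then read after 30 min with ONE-Glo at room temperature; rising signal flags genetic stress.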
SMN2 splice up – qHTS Assay for Enhancers of SMN2 Splice Variant Expression; Potency, µM (doses to about 46.1 µM), most hits filed as activators; HEK293 SMN2-luciferase splicing reporter, luminescence, 30-36 h; 210,000 tested, 2.8% active; also: nearly all actives have a fitted effect of over 55% in size
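HEK293 cells carry an SMN2 […]–luciferase reporter in which exon 7 inclusion puts luciferase in frame. Cells were plated 10-12 h before compound addition, then incubated 30-36 h at 37C. ONE-Glo luminescence was read; sodium butyrate at 4.5 mM final served as control.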
Rab9 prom act – qHTS Assay for Rab9 Promoter Activators; AID 485297, 2010; 320,000 tested, 2.8% active; Potency, µM (highest dose often 9.22 µM), actives largely listed as activators; Huh7 Rab9 promoter-luciferase reporter, luminescence, 24 h; also: nearly all actives have a fitted effect of over 60% in size
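Using Huh7 cells stably transfected with Rab9 promoter–luciferase, compounds were incubated 24 h at 37 °C, 5% CO2; luciferase luminescence was read 10 min after reagent addition.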
NPC1 prom act – qHTS Assay for NPC1 Promoter Activators; 320,000 tested, 2.4% active; Huh7 NPC1 promoter luciferase reporter, 24 h; Potency, µM (top dose mostly 9.22 µM), usual class: activators; AID 485313, 2010; also: nearly all actives have a fitted effect of over 60% in size
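Stably transfected Huh7 (NPC1 promoter→luciferase), 1500 cells/well in Opti-MEM + 10% FBS, 2 h settle, then compound 24 h at 37 °C. Luminescence after 10 min with Amplite reagent.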
FLuc counter – qHTS profiling assay for firefly luciferase inhibitor/activator using purifed enzyme and Km concentrations of substrates (counterscreen for miR-21 project); Luciferin 4-monooxygenase (Photinus pyralis), P08659; purified FLuc, Km substrates, luminescence inhibition; Potency, µM (top dose mostly 57.5 µM), hits mostly inhibitors; 360,000 tested, 6.9% active; also: nearly all actives have a fitted effect of over 55% in size
Target sequence (P08659 whole entry, looked up): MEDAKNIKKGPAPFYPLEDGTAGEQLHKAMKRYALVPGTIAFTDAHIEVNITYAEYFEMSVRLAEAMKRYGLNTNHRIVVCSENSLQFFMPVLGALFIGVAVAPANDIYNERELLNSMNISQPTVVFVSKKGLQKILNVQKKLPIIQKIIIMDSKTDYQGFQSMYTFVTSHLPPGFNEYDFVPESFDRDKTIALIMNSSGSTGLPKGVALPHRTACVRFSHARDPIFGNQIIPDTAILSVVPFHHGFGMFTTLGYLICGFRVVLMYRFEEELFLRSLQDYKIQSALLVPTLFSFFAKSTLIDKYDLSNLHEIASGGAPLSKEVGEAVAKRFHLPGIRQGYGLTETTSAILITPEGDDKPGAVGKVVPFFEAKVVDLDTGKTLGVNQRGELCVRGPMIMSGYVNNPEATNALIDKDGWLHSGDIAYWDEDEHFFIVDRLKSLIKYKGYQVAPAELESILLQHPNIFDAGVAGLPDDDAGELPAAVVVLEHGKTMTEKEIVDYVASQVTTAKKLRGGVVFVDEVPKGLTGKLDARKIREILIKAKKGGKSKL
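Purified P. pyralis luciferase (10nM final) with 10uM D-luciferin and 10uM ATP (Km levels) in 50mM Tris acetate pH 7.5, 10mM Mg acetate, 0.01% Tween-20, 0.05% BSA; qHTS 6-point titration, ~60 µM downward; luminescence read.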
Luc counter – Counterscreen for Luciferase (Kinase-Glo TM) Inhibition. Luciferin 4-monooxygenase (Photuris pensylvanica), Q27757. Kinase-Glo luciferase, ATP luminescence, 8 min. Potency, µM (doses to about 38.3 µM), actives largely listed as inhibitors. 200,000 tested, 0.28% active. AID 1379, 2008; also: nearly all actives have a fitted effect of over 60% in size
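Light output from Kinase-Glo luciferase with luciferin and 10 uM ATP in 50 mM imidazole pH 7.2, KCl, MgCl2, Tween 20, BSA; compound pin-delivered, 8-min ambient incubation, then luminescence read.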
A number is an active result. Compounds with a hit are over-represented: about 7.5% of the library has one in this group of screens. Calls follow the shape of the dose curve; as a rule, active = well fitted curve in the direction sought with a large enough effect; inconclusive = small, poorly fitted or top-dose-only effect, or another doubt; inactive = no such curve, though single readings can be large; an effect the other way counts as inactive or inconclusive.

Screening COc1ccc(NS(=O)(=O)c2ccc(F)c(F)c2F)cc1S(=O)(=O)N1CCOCC1 returned ELG1 genotoxic inactive, Rab9 prom act inactive, NPC1 prom act inactive and FLuc counter inactive.
For Cc1ccc(-c2cc(-c3cccs3)[nH]n2)c(O)c1 the results were ELG1 genotoxic 4.1µM, SMN2 splice up inactive, Rab9 prom act inactive, NPC1 prom act inactive, FLuc counter 6.7µM and Luc counter inactive.
Screening COc1ccc(-c2cn3c4c(sc3n2)CCCC4)cc1 returned ELG1 genotoxic inconclusive, SMN2 splice up 1.3µM, Rab9 prom act 0.5µM, NPC1 prom act 1µM, FLuc counter 0.21µM and Luc counter inactive.
For CCOC(=O)Cn1cc(/C=N/N2C(=O)C3C4C=CC(C4)C3C2=O)c2ccccc21 (centres undefined) the results were ELG1 genotoxic inactive, SMN2 splice up inactive, Rab9 prom act inactive, NPC1 prom act inactive, FLuc counter 15.1µM and Luc counter inactive.
For Cc1cccc(-c2ncc(S(=O)(=O)C(C)(C)C)c(N)n2)c1 the results were ELG1 genotoxic inactive, Rab9 prom act 3.16µM, NPC1 prom act 3.98µM and FLuc counter inconclusive.
Screening COc1cc(OC)cc(C(=O)Nc2cc(-c3cn4cccnc4n3)ccc2C)c1 returned ELG1 genotoxic inactive, SMN2 splice up inactive, Rab9 prom act inactive, NPC1 prom act inactive, FLuc counter inconclusive and Luc counter inactive.
`O=C(NNC(=O)c1cc(-c2ccncc2)nc2ccccc12)Nc1ccc(F)cc1` gave ELG1 genotoxic inactive, Rab9 prom act inactive, NPC1 prom act inactive and FLuc counter inconclusive.
`COc1ccc(/C=C2/SC(=S)N(CCC(=O)N3CCN(C)CC3)C2=O)cc1` gave ELG1 genotoxic inactive, Rab9 prom act inactive, NPC1 prom act inactive and FLuc counter inconclusive.
`N#Cc1c(-n2cccc2/C=N/O)sc2c1CCCC2` gave ELG1 genotoxic inactive, SMN2 splice up inactive, Rab9 prom act inactive, NPC1 prom act inactive, FLuc counter inactive and Luc counter inactive.
Screening CN1CCSc2ccc(C(=O)Nc3ccc(Cl)cc3)cc21 returned ELG1 genotoxic inconclusive, Rab9 prom act 3.5µM, NPC1 prom act 2.8µM and FLuc counter inconclusive.
`COc1cccc(C2=NNC(=NCc3ccccc3)SC2)c1` gave ELG1 genotoxic inactive, SMN2 splice up inconclusive, Rab9 prom act inconclusive, NPC1 prom act inactive, FLuc counter 21.3µM and Luc counter inactive.
Screening CCOC(=O)C1CCCN(C(=O)c2cc(COc3ccc(C)nc3)on2)C1 (centres undefined) returned ELG1 genotoxic inactive, Rab9 prom act inactive, NPC1 prom act inactive and FLuc counter inconclusive.
For Clc1ccc2nc(CSc3nncn3-c3ccccc3)cn2c1 the results were ELG1 genotoxic inactive, SMN2 splice up inactive, Rab9 prom act inactive, NPC1 prom act inactive, FLuc counter inactive and Luc counter inactive.
C(=N\N(c1ccccc1)c1ccccc1)/c1ccc2c(c1)OCO2 was read as ELG1 genotoxic inactive, SMN2 splice up inactive, Rab9 prom act inactive, NPC1 prom act inactive, FLuc counter inactive and Luc counter inactive.
For COc1cccc(N2CCN(C(=O)c3nc(-c4ccc(Cl)cc4)n4c3CCCCC4)CC2)c1 the results were FLuc counter inactive.
For NNc1nc(-c2ccccc2Cl)nc2sc3c(c12)CCCC3 the results were ELG1 genotoxic inconclusive, Rab9 prom act inconclusive, NPC1 prom act inconclusive, FLuc counter 0.953µM and Luc counter inactive.
For CCOC(=O)CNC(=O)N1[C@H](c2cccs2)[C@@H](C)C(=O)[C@@H](C)[C@@H]1c1cccs1 the results were FLuc counter inactive.
Screening CC(C)C(NC(=O)OCc1ccccc1)C(=O)OCC(=O)N1CCCCC1 (centres undefined) returned ELG1 genotoxic 21µM, SMN2 splice up inconclusive, Rab9 prom act inconclusive, NPC1 prom act inactive, FLuc counter 17µM and Luc counter inactive.
`O=C(OCC1COc2ccccc2O1)c1ccccc1F` (centres undefined) gave ELG1 genotoxic inactive, SMN2 splice up inactive, Rab9 prom act inactive, NPC1 prom act inactive, FLuc counter 6µM and Luc counter inactive.
Screening O=C(Cn1cc(SCc2cccc(Cl)c2)c2ccccc21)N1CCOCC1 returned ELG1 genotoxic inactive, Rab9 prom act inconclusive, NPC1 prom act inactive, FLuc counter 19µM and Luc counter inactive.
`Cc1ccc(C(=O)/C=C/C(=O)c2ccc(C)cc2)cc1` gave ELG1 genotoxic inactive, SMN2 splice up inactive, Rab9 prom act inactive, NPC1 prom act inactive, FLuc counter inconclusive and Luc counter inactive.
`O=C(c1cc(-c2ccc(Cl)c(Cl)c2)on1)N1CCOCC1` gave ELG1 genotoxic inconclusive, Rab9 prom act 2.82µM, NPC1 prom act 1.41µM and FLuc counter 3.01µM.
Screening Cc1nc(-c2ccc(Cl)cc2)sc1C1(C)CC(c2cccc(Cl)c2)=NO1 (centres undefined) returned ELG1 genotoxic inactive, Rab9 prom act inactive, NPC1 prom act inactive and FLuc counter 24µM.
Screening COc1cccc(N2CCN(CC(=O)Nc3ccccc3C(=O)NCc3ccccc3)CC2)c1 returned ELG1 genotoxic inactive, Rab9 prom act inactive, NPC1 prom act inactive and FLuc counter inactive.
Screening COc1cc(-n2c(=O)c3ccccc3n(Cc3cccc(Cl)c3)c2=O)cc(OC)c1OC returned SMN2 splice up inactive and FLuc counter inactive.
`Cc1cc(C)c(S(=O)(=O)c2cccc(Cl)c2)c(=O)[nH]1` gave ELG1 genotoxic inactive, Rab9 prom act inactive, NPC1 prom act inactive and FLuc counter inactive.
For CCOC(=O)c1c(C)[nH]c(C)c1S(=O)(=O)N1CCCC(C(=O)N2CCN(c3ccccc3)CC2)C1 (centres undefined) the results were FLuc counter inactive.
COc1ccc(Cl)cc1C(=O)NC1=NCCS1 was read as ELG1 genotoxic inactive, Rab9 prom act inactive, NPC1 prom act inactive and FLuc counter inconclusive.
`COC(=O)N/N=C/c1ccc(-c2cccc(Cl)c2)o1` gave ELG1 genotoxic inactive, SMN2 splice up inactive, Rab9 prom act inactive, NPC1 prom act inactive, FLuc counter inconclusive and Luc counter inactive.
For O=C(Nc1nnc(-c2ccccc2F)s1)C1CCCO1 (centres undefined) the results were ELG1 genotoxic inconclusive, SMN2 splice up 5µM, Rab9 prom act 2.5µM, NPC1 prom act 3.5µM, FLuc counter 15µM and Luc counter inactive.
`Cc1cc(C)cc(N2CC(c3nc(-c4ccccc4C)no3)CC2=O)c1` (centres undefined) gave FLuc counter inactive.
